Compounds without any hit were thinned out: in the full panel of roughly 83,000, 20% have a hit.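 Note: values are percent growth. 100 is the growth of untreated cells, values between 100 and 0 indicate rising inhibition; between -100 and 0 indicates cell death.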 Values without a mark were called inactive. Active and inactive are the calls of the source. Rule for the calls: active = growth percent below 10; inactive = the rest.
Experiments:
Experiment in all cases: NCI-60 one-dose screen, 48 h (100 = growth as untreated, 0 = no growth, -100 = all killed)
Conditions in all cases: 10 µM unless noted
NCI-H23 lung = tested on: NCI-H23 lung
NCI-H226 lung = tested on: NCI-H226 lung
NCI-H322M lung = tested on: NCI-H322M lung
HOP-62 NSCLC = tested on: HOP-62 NSCLC
NCI-H460 lung = tested on: NCI-H460 lung
HOP-92 NSCLC = tested on: HOP-92 NSCLC
NCI-H522 lung = tested on: NCI-H522 lung
A549/ATCC NSCLC = tested on: A549/ATCC NSCLC
786-0 renal = tested on: 786-0 renal
COLO 205 colon = tested on: COLO 205 colon
DU-145 prostate = tested on: DU-145 prostate
K-562 leukemia = tested on: K-562 leukemia
MALME-3M melanoma = tested on: MALME-3M melanoma
RXF 393 renal = tested on: RXF 393 renal
SF-268 CNS = tested on: SF-268 CNS
SF-295 CNS = tested on: SF-295 CNS
SF-539 CNS = tested on: SF-539 CNS
UACC-257 melanoma = tested on: UACC-257 melanoma
M14 melanoma = tested on: M14 melanoma
MDA-MB-231 breast = tested on: MDA-MB-231 breast

| SMILES | growth (NCI-H23 lung) | growth (NCI-H226 lung) | growth (NCI-H322M lung) | growth (HOP-62 NSCLC) | growth (NCI-H460 lung) | growth (HOP-92 NSCLC) | growth (NCI-H522 lung) | growth (A549/ATCC NSCLC) | growth (786-0 renal) | growth (COLO 205 colon) | growth (DU-145 prostate) | growth (K-562 leukemia) | growth (MALME-3M melanoma) | growth (RXF 393 renal) | growth (SF-268 CNS) | growth (SF-295 CNS) | growth (SF-539 CNS) | growth (UACC-257 melanoma) | growth (M14 melanoma) | growth (MDA-MB-231 breast) |
| --- | --- | --- | --- | --- | --- | --- | --- | --- | --- | --- | --- | --- | --- | --- | --- | --- | --- | --- | --- | --- |
| COc1ccc2cc([C@H](C)C(=O)N/N=C/c3ccc(Br)cc3)ccc2c1 | 101% | 103% | 98.2% | 90.1% | 100% | 103% | 92% | 100% | 95.4% | 108% | 108% | 100% | 95.3% | 100% | 99.5% | 98.8% | 102% | 110% | 102% | – |
| CCCCOc1ccc(NC(=O)c2sc3nc(C)ccc3c2N)cc1 | -69.5% (active) | 10.2% | 40.3% | 21.9% | 7.45% (active) | -37.2% (active) | 17.3% | 0.0895% (active) | -78.5% (active) | 80.4% | 46.4% | 9.87% (active) | 23.3% | -20.7% (active) | 29.8% | -54% (active) | -99.7% (active) | 54.1% | 59.9% | – |
| Cn1cc(-c2nc(N)nnc2-c2c[nH]c3ccc(F)cc23)c2cccnc21 | 35.2% | 38% | 56.2% | 20% | 11.6% | 46.5% | 36.6% | 43.8% | 52.5% | 53.5% | 49.9% | 30.2% | 64.5% | 60.5% | 34% | 15.8% | 40.8% | 61.9% | 26.3% | 22% |
| CCN(CC)CCOc1ccc(Nc2ncc3cc(-c4ccc(O)c(C#N)c4)c(=O)n(C)c3n2)cc1 | 98% | 49.3% | 96.9% | 91.1% | 85.3% | -5.3% (active) | 83.1% | 94.8% | -51.2% (active) | 36.2% | 84.6% | -47.5% (active) | -95.5% (active) | 22.3% | 77.1% | 90.8% | 62.2% | 101% | 70.4% | 11.9% |
| COc1cc(CNC(=O)/C=C/c2ccc3c(c2)OCO3)ccc1OCc1cn(-c2ccc([N+](=O)[O-])cc2)nn1 | 88.8% | 60.6% | 91.5% | 77.8% | 94.6% | 96.7% | 84.9% | 91.6% | 90.6% | 118% | 103% | 92.8% | 87.6% | 72.2% | 86.9% | 88% | 79.8% | 91.5% | 92.9% | – |
| CSc1ccc(C(=O)Nc2ccc3nnn(/C(C#N)=C/c4ccccn4)c3c2)cc1 | -77.8% (active) | -53.4% (active) | 57.9% | -5.88% (active) | -40.1% (active) | -24.8% (active) | -84.6% (active) | 15% | -90.3% (active) | -66.2% (active) | -40.3% (active) | -9.85% (active) | -59.3% (active) | -95.5% (active) | 30.5% | 34.8% | -92% (active) | -38.9% (active) | -73.2% (active) | – |
| O=c1c2ccccc2nc(-c2ccccc2)n1/N=C/c1ccc2ccccc2c1 | 68.2% | 53.3% | 80.1% | 55.7% | 8.58% (active) | 79.7% | 63.1% | 41.8% | 53% | 58.2% | 55.8% | 26.7% | 59% | 81.2% | 49.9% | 46.8% | 27.2% | 49.3% | 57.2% | – |
| N#Cc1ccc(C(=O)Nn2c(N)cc3ccccc3c2=O)cc1 | 93.8% | 84.4% | 94.7% | 99.3% | 80.3% | 88.2% | 95% | 94.4% | 98.3% | 112% | 115% | 89.6% | 77.9% | 104% | 106% | 99% | 90% | 99.5% | 94.5% | – |
| O=C(O)c1cccc(-c2ccc(/C=N/NC(=O)c3[nH]c4ccc(Br)cc4c3-c3ccccc3)o2)c1 | 86.5% | 87.9% | 78.9% | 68.9% | 95.3% | 69.1% | -12.6% (active) | 100% | 84.6% | 114% | 98.7% | 65.8% | 55.2% | 24.7% | 47.6% | 72.3% | 11.8% | 93.8% | 65.9% | – |
| N#Cc1c(-c2ccc(Cl)cc2)nc2n[nH]c(-c3ccc(Cl)cc3)c2c1-c1cccs1 | 62.7% | 54.1% | 76.8% | 62.8% | 51.1% | 15.7% | 54.4% | 54.9% | 67.5% | 53.2% | 65.1% | 16.9% | 55.6% | 58.2% | 72.9% | 63.6% | 64.1% | 58.1% | 64.6% | – |
| CCCCCCCCc1ccc(S(=O)(=O)Nc2ccc(CC)cc2C(=O)O)cc1 | 97.3% | 88% | 95.2% | 99.6% | 96.7% | 71% | 91.4% | 91.9% | 103% | 121% | 105% | 83% | 98.2% | 109% | 97.4% | 81.2% | 101% | 91.1% | 99.1% | 102% |
| N#Cc1c(-c2ccc(Br)cc2)nc2n[nH]c(-c3ccc(Br)cc3)c2c1-c1ccc(C(F)(F)F)cc1 | 15% | 21.7% | 43.1% | 40.3% | 3.96% (active) | -17.3% (active) | 10.1% | 27.4% | 27.6% | -70.5% (active) | 26.2% | -9.32% (active) | -14.5% (active) | 46.7% | 34.7% | 1.6% (active) | 54.2% | 28.5% | 29.2% | – |
| C(=C\c1cc(/C=C/c2ccccc2)c2ccccc2n1)/c1ccccc1 | 82.2% | 106% | 120% | 109% | 102% | 84% | 93.4% | 101% | 80.7% | 118% | 101% | 43.2% | 90.5% | 111% | 102% | 109% | 74.3% | 98.5% | 51.4% | – |
| CC(C)c1ccc2c(N)c(C(=O)Nc3cccc(C(F)(F)F)c3)sc2n1 | 90.5% | 69.3% | 81.2% | 62.6% | 67.7% | 82.7% | 48.8% | 78.8% | 67.9% | 48.2% | 73.4% | 8.51% (active) | 80.3% | 42.1% | 94.2% | 64.9% | 66.6% | 90.1% | 32.8% | – |
| N#Cc1c(-c2cccc(Cl)c2Cl)cc(-c2c[nH]c3ccccc23)[nH]c1=O | 70.2% | 8.48% (active) | 76.5% | 80.1% | 85.6% | -0.53% (active) | 70.2% | 67.2% | 16.9% | 105% | 68.1% | 30.1% | 54.4% | 36.8% | 89.7% | 51.7% | 68.1% | 101% | 34.7% | – |
| C=C1CC[C@@H]2[C@]3(C)COC(c4cn[nH]c4-c4ccc(OC)cc4)O[C@@H]3CC[C@@]2(C)[C@@H]1C/C=C1/C(=O)OCC1O (some centres not stated) | -12.6% (active) | -45% (active) | 32.6% | -56.9% (active) | -49.6% (active) | -34.5% (active) | -18.4% (active) | 7.46% (active) | -89.7% (active) | -83.1% (active) | -27.2% (active) | -31.2% (active) | -62.1% (active) | -58.5% (active) | 3.8% (active) | -41.9% (active) | -87.2% (active) | -24.6% (active) | -50.9% (active) | – |

From PubChem BioAssay (NCI)
